Compound activity from PubChem.
TrxR1 substrate – qHTS Assay for Substrates of Mammalian Selenoprotein Thioredoxin Reductase 1 (TrxR1): qHTS; purified TrxR1 substrate turnover, NADPH consumption readout; Potency, µM (doses to about 114 µM); 0.01% of 390,000 active; AID 588456, 2011; note: nearly all actives have a fitted effect of over 50% in size
Target sequence (O89049 whole entry, looked up): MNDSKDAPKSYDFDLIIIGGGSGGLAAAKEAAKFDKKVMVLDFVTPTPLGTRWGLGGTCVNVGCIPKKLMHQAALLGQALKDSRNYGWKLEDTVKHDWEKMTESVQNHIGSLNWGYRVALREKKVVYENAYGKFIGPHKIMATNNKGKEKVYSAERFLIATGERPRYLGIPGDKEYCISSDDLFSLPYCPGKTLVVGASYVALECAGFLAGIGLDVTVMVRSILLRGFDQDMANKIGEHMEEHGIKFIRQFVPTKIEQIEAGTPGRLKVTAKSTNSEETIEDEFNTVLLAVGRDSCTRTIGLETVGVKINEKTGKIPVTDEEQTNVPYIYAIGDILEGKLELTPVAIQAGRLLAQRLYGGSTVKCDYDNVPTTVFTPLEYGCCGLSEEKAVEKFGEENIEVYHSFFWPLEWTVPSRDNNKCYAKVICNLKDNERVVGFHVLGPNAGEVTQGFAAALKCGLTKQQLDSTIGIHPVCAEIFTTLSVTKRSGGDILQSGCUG
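Rat TrxR1, dispensed at 90 nM, was prereduced with 400 uM NADPH (final) for 5 min at ~22 deg C, then incubated with compound 15 min before 400 uM selenite. A first-read NADPH fluorescence drop versus no-compound background flagged substrates.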
Eya2 phos inh – qHTS Assay for Inhibitors of the Phosphatase Activity of Eya2. recombinant Eya2, OMFP fluorescence dephosphorylation (OMFP is methylfluorescein phosphate). Potency, µM (titrated, usually from 76.9 µM), hits mostly inhibitors. 0.006% of 330,000 active. AID 488837, 2010
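Eya2 protein (added as 0.2 uM solution) was preincubated with compound for 10 min at ambient temperature in 50 mM HEPES pH 7.5, 50 mM NaCl, 5 uM MgCl2, 0.05% BSA, 1 mM DTT. OMFP (added at 50 uM) then reacted 10 min; fluorescence read at 485/525 nm.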
IDH1 R132H inh – qHTS for Inhibitors of mutant isocitrate dehydrogenase 1 (IDH1): qHTS; Isocitrate dehydrogenase [NADP] cytoplasmic (Homo sapiens), O75874; IDH1-R132H enzyme, NADPH consumption, diaphorase/resazurin fluorescence; 0.093% of 390,000 active; AID 602179, 2012; Potency, µM (top dose mostly 76.6 µM), usual class: inhibitors; note: nearly all actives have a fitted effect of over 65% in size
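IDH1-R132H (0.5 ug/mL dispensed) in pH 7.5 Tris buffer was preincubated 30 min with compound, then given a substrate mix of 0.016 mM NADPH and 2 mM alpha-KG for 80 min at room temperature; remaining NADPH was read by diaphorase/resazurin fluorescence.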
FBPA coupling cs – qHTS Assay for Inhibitors of Fructose-1,6-bisphosphate Aldolase from Giardia Lamblia: Coupling assay counterscreen. activity change, negative = inhibition, % at 58.2 µM, hits read low. coupling enzyme system counterscreen, AmpLite Red fluorescence. 0.67% of 290,000 active; in the data active = activity change below about -30%
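Compounds tested against the coupling enzymes alone at 57.5 uM final; readout was AmpLite Red fluorescence (525/598 nm) after 20 min at RT.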
TrxR1 inh – qHTS Assay for Inhibitors of Mammalian Selenoprotein Thioredoxin Reductase 1 (TrxR1): qHTS; AID 588453, 2011; Potency, µM (highest dose often 114 µM), hits mostly inhibitors; 1% of 390,000 active; Thioredoxin reductase 1, cytoplasmic (Rattus norvegicus), O89049; recombinant rTrxR1, NADPH fluorescence consumption, selenite substrate; note: nearly all actives have a fitted effect of over 65% in size
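Rat TrxR1 (90 nM in the dispensed reagent) was pre-reduced with 400 uM NADPH for 5 min at room temperature, then incubated with compound for 15 min. After 400 uM selenite was added, NADPH fluorescence (Ex 340/Em 450 nm) was followed for 8 min.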
A number is an active result; 0 = inactive; ? = inconclusive; - = no result given; ! = not confirmed by another sample; [ ] = another dose, or the depositor's remark. Compounds with a hit are over-represented: about 1.5% of the library has one in this group of screens. Unless noted, calls come from the whole dose curve; as a rule, active = well fitted curve in the direction sought with a large enough effect; inconclusive = small, poorly fitted or top-dose-only effect, or another doubt; inactive = no such curve, though single readings can be large; an effect the other way counts as inactive or inconclusive.

SMILES	TrxR1 substrate	Eya2 phos inh	IDH1 R132H inh	FBPA coupling cs	TrxR1 inh
Oc1ccc2ccccc2c1/C=N/c1nccs1	0	0	0	-	0
Nc1cc(OC(=O)c2cccs2)nn1S(=O)(=O)c1ccc(F)cc1	0	0	0	0	79µM
COc1ccc(NC(=O)CCCS(=O)(=O)c2nc(-c3ccc(OC)c(OC)c3)cc(C(F)(F)F)n2)cc1OC	0	-	0	-	25µM
CN(C(=O)COC(=O)c1ccc(C(C)(C)C)cc1)C1CCS(=O)(=O)C1 (centres undefined)	0	0	0	-	0
ICC[n+]1csc2ccccc21	0[0.0914 µM]	-	-	-	0
COc1cc(C=C2CN(C)C(=O)C2=O)ccc1O	-	-	0	-	-
CN(C)S(=O)(=O)c1ccc(C(=O)OCc2nnc(-c3ccccc3)o2)cc1	0	0	0	0	0
CCCCn1c(N)c(C(=S)NC(=O)CC(C)(C)C)c(=O)n(C)c1=O	0	0	0	0	39.8µM
CCOc1cc(/C=C2\CN(C)C/C(=C\c3ccc(O)c(OCC)c3)C2=O)ccc1O	0	0	0	0	56µM
Cc1c(Cl)cnc(NC(=O)COC(=O)[C@@H](NC(=O)c2ccco2)C(C)C)c1Cl	0	0	0	-	11.2µM
CCOC(=O)CNC(=O)/C=C/c1ccc2c(c1)OCO2	0	0	0	0	0
COc1ccc(-c2ccc(C(c3c(C)[nH][nH]c3=O)c3c(C)[nH][nH]c3=O)o2)c([N+](=O)[O-])c1	0	0	0	-49.4	0
Oc1cc(-c2ccccc2)c2ccccc2c1	0	0	0	-60	0
C/C=C/C=C\C(=O)Nc1cccc(C2=NOC3(C2)C[C@@H](C(N)=O)N(C(=O)/C(C)=C/C)C3)c1 (some centres undefined)	0	0	0	0	11.2µM
O=C(OCCF)N1CCN(/[N+]([O-])=N/Oc2ccc([N+](=O)[O-])cc2[N+](=O)[O-])CC1	0	-	-	-	7.1µM
CCCCn1cc[n+](C)c1	-	-	-	0	-
Cc1ccc(C(C[N+](=O)[O-])n2nc(C)cc2C)cc1 (centres undefined)	0	0	0	0	5.6µM
CCN(CC)c1ccc(C2Nc3cccc4cccc(c34)N2)cc1	0	0	0	0	0
CCOC(=O)c1ccc(N2C(=O)CC(Sc3nnc(C)s3)C2=O)cc1 (centres undefined)	0	0	0	0	5.6µM
O=C1NCCCc2c1oc1cc(Br)c(O)c(Br)c21	0	0	0	0	0
CN(CCO)CCOCCOc1cccc2ccccc12	0	0	0	-47	0
O=S(=O)(c1nccs1)N1CCN(c2nc(-c3cccs3)nc3ccccc23)CC1	0	-	-	-	0
CC(C)(C)C1=CC=C(C(C)(C)C)C(=O)C1=O	-	0	-	-60	-
CC1(C)Cc2c(C#N)c(N3CCN(C(=O)c4ccccc4)CC3)nc(-c3ccco3)c2CS1	0	0	0	0	31.6µM
COC(=O)c1cccc(CN2C(=O)SC(Nc3ccc(C)cc3)C2=O)c1 (centres undefined)	0	0	0	0	0
SMILES	TrxR1 substrate	Eya2 phos inh	IDH1 R132H inh	FBPA coupling cs	TrxR1 inh
COc1ccc(-c2c(C#Cc3ccsc3)c3ccccc3n2C)cc1	0	0	0	0	10µM
CCC1Sc2ccc(S(=O)(=O)CCC(=O)NCc3ccc(C)o3)cc2NC1=O (centres undefined)	0	0	0	0	50.1µM
O=S(NCc1ccco1)C12CC3CC(CC(C3)C1)C2 (centres undefined)	0	0	0	0	35µM
FC(F)(F)c1cc(-c2ccccc2)nc(N2CCCCCC2)n1	0	0	0	0	0
O=[N+]([O-])c1cccc(S(=O)(=O)N2CCN(c3nc(-c4cccs4)nc4ccccc34)CC2)c1	0	-	-	-	0
COC(=O)CNC(c1ccccc1)c1cc(Br)ccc1NC(=O)CCN1CCOCC1 (centres undefined)	0	0	0	0	2.24µM
CC#CCN1c2ccccc2[C@]23C[C@@H](C(=O)OC)N(S(=O)(=O)CCCC)C2=NC(C(=O)OC)=C(C(=O)OC)[C@H]13	-	-	-	0	-
COC(=O)CCC(=O)OC1(C)C(=O)C=C2C=C(C3CC3)N(c3ccccc3)C=C2C1=O (centres undefined)	0	0	0	-41	0
O=c1cc(-c2ccccc2F)[nH]c2cc3c(cc12)OCO3	0	0	-	-	0
CC(=O)Nc1ccc(C2=NNC(=Nc3cccc(S(=O)(=O)N(C)C)c3)SC2)cc1	0	0	41µM	0	0
O=C(O)CCNS(=O)(=O)c1ccc2ccccc2c1	0	0	0	0	0
COc1ccc(/C=C/c2ccc3ccccc3n2)c(OC)c1	0	-	-	-	0
CCOC(=O)c1ccc(N2C(=O)C=CC2=O)cc1	0	0	0	0	8.9µM
Nc1nc(Br)c2c(F)cccc2c1-c1ccc(Cl)cc1	0	0	0	0	5.6µM
COc1cccc(NC(=S)/C(=C(\[O-])c2ccc(OC(F)F)cc2)[n+]2ccccc2)c1	0	0	0	0	0
Cc1cc(C)cc(N=Cc2ccc([N+](=O)[O-])s2)c1	0	0	0	0	?
COc1ccc(N=c2nc(-c3ccc(C)cc3)n(-c3ccccc3)s2)cc1	0	-	-	-	0
C=C1C(=O)OC(CCCCCCCC)C1C(=O)O (centres undefined)	-	-	-	0	-
c1cc(C(c2nnnn2C2CCCC2)N2CCOCC2)ccn1 (centres undefined)	0	0	0	0	14µM
NC(C(=O)O)c1nn[nH]n1 (centres undefined)	0	-	-	0	0
COc1c2c(cc3c1C(CC(O)Cc1ccccc1)N(C)CC3)OCO2 (centres undefined)	0	0	0	0	0
CCCN(CCC)c1ccc(/C=C/c2sc3ccccc3[n+]2CCCCI)cc1	0[0.0914 µM]	-	-	-	?
CC1=C(C(=O)OCc2ccc3nsnc3c2)N2C(=O)[C@@H](NC(=O)OCc3ccc4nsnc4c3)[C@H]2SC1	0	-	-	-	?
